Records with an inconclusive call do not appear. A call without a number means that no potency is given here. The source made the active and inactive calls. Calls come from the whole dose curve.
Potency is the fitted concentration of half-maximal effect.

Chain of Acetylcholinesterase (Homo sapiens) (P22303 whole entry, looked up): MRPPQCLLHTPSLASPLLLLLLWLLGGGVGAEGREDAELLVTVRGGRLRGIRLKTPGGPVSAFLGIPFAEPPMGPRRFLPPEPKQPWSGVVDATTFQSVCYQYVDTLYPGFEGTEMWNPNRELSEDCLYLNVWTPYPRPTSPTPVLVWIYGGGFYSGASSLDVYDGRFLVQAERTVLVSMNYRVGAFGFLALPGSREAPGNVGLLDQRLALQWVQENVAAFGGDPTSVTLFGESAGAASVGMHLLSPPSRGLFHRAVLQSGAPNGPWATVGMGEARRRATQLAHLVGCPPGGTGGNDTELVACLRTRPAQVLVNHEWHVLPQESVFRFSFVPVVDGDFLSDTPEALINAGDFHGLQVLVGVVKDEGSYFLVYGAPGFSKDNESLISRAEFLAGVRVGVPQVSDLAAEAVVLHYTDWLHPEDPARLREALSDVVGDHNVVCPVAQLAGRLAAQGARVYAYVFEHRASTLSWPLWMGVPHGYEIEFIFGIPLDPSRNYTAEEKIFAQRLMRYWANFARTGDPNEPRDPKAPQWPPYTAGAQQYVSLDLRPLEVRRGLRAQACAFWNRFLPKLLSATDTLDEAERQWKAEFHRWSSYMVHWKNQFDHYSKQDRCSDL

The experiment concerns the target Acetylcholinesterase (Homo sapiens) (UniProt P22303). Put plainly: Acetylcholinesterase (AChE) small molecule antagonists: colormetric cell-based qHTS assay (AID 1347395). Note: nearly all actives have a fitted effect of over 30% in size. The note with it: SH-SY5Y cells AChE activity, colorimetric (Ellman); series mostly up to 115 µM. In a few lines:
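Endogenous AChE of human neuroblastoma SH-SY5Y cells was measured with an Ellman-type DTNB/acetylthiocholine mix. Compound pretreatment lasted 30 min at 37 C; substrate reaction ran 90 min at 37 C.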
With `CCN(CCO)c1cccc(C)c1`, the Potency result is “inactive”. For `O=C(O)CCCCCC(=O)O`, the Potency result is “inactive”.

With `CC(C)(C)CC(C)(C)N`, the Potency result was “inactive”.

Consider `CC(C)CCCCCOC(=O)CCS`, for which the Potency result was “inactive”. With `O=S(=O)(O)c1ccc2ccccc2c1`, the Potency entry is “inactive”. Regarding `CC#C[C@]1(O)CC[C@H]2[C@@H]3CCC4=CC(=O)CCC4=C3[C@@H](c3ccc(N(C)C)cc3)C[C@@]21C`, the Potency entry was “inactive”. `N#Cc1ccc(CC(=O)c2cccc(C(F)(F)F)c2)cc1`: the Potency result was “inactive”. As to `Cc1ccncc1`, the Potency result is “inactive”. For `CC(=O)OC(C)C`, the Potency entry was “inactive”. In the case of `CC1Cc2ccccc2N1NC(=O)c1ccc(Cl)c(S(N)(=O)=O)c1` (centres undefined), the Potency result is “inactive”. To `SCCc1cnccn1` belongs “inactive”; to `CNS(=O)(=O)c1cc(C(=O)N2CCC(CCN3C4CCC3CC(n3c(C)nc5ccccc53)C4)(c3cccc(F)c3)CC2)c(Cl)cc1F` (centres undefined), 8.94 µM (active); to `C1=C\CC/C=C\CC/1`, “inactive”. As to `CCOc1cc(OCC)c(C(C)=O)cc1OCC`, the Potency entry is “inactive”. In the case of `NCCCCCCN`, the Potency result is “inactive”. Consider `CC(C)(Oc1ccc(CCNC(=O)c2ccc(Cl)cc2)cc1)C(=O)O`, for which the Potency result was “inactive”. As for `O=Cc1ccc(CO)o1`, the Potency entry is “inactive”. Consider `CC(C)(C)C1=CC(=O)C(C(C)(C)C)=CC1=O`, for which the Potency result is “inactive”. With `CCOC(=O)[C@H](CCc1ccccc1)N[C@@H](C)C(=O)N1CCC[C@H]1C(=O)O`, the Potency entry is “inactive”. In the case of `COC1=C(OC)C(=O)C(CCCCCCCCCCO)=C(C)C1=O`, the Potency result was “inactive”. As to `CC(CNC1CCCCC1)OC(=O)c1ccccc1` (centres undefined), the Potency entry was “inactive”. `C=C(C)c1cccc(C(=C)C)c1`: the Potency entry was “inactive”. Take `O=C(c1ccc(O)cc1)c1ccc(O)c(O)c1O`: the Potency entry was “inactive”.

In the case of `C[CH2][Ge]([Cl])([CH2]C)[CH2]C`, the Potency entry is “inactive”.
